Laboratory results from PubChem BioAssay (EPA / NIEHS).
Activity calls are given as the source filed them. Rule for the calls: active = hit-call score of the fitted dose curve at least 0.9, where 1 is the maximum; inactive = score below 0.9.

Key:
[1] = ATG_CRE_CIS: Attagene CIS-FACTORIAL HepG2 Assay for human cAMP Responsive Element (CRE) binding protein 3 (AID 2282926); conditions: HepG2 CRE cis-reporter, Attagene multiplexed mRNA; actives raise or lower the signal
Procedure, shortened: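 Capillary electrophoresis of 6-FAM-labelled, HpaI-digested PCR products quantified reporter transcripts. These came from HepG2 transiently transfected with cis-element reporters and exposed to test chemicals for 24 hours, with DMSO defining baseline activity.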

[2] = molecular target: CCAAT/enhancer-binding protein beta (Homo sapiens) (UniProt P17676); assay: ATG_C_EBP_CIS: Attagene CIS-FACTORIAL HepG2 Assay for human CCAAT/Enhancer Binding Protein (C/EBP) beta (AID 2282927); conditions: HepG2 Attagene cis-factorial transcription factor reporter; actives raise or lower the signal
CCAAT/enhancer-binding protein beta (Homo sapiens), sequence (P17676 whole entry, looked up): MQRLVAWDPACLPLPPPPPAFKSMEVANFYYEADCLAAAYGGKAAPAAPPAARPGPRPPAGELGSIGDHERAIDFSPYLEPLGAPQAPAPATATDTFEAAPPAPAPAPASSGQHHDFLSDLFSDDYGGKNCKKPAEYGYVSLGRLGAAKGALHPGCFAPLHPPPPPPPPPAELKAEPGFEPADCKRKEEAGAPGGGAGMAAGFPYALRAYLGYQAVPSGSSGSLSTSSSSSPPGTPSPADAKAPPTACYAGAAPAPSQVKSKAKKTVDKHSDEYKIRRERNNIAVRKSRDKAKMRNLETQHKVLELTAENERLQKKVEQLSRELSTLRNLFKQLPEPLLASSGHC
Procedure, shortened: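 HepG2 transiently transfected with multiplexed reporter units under cis-regulatory promoters reporting endogenous C/EBPb activity. After 24 h exposure, reporter mRNA assayed by RT-PCR, fluorescent labelling, HpaI digestion and capillary electrophoresis; bidirectional fitting versus DMSO.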

[3] = ATG_CMV_CIS: Attagene CIS-FACTORIAL HepG2 Assay for human CMV (Internal Marker) (AID 2282928); conditions: HepG2 CMV promoter reporter, transcription factor profiling; actives raise or lower the signal;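 note: endpoint acts as a background internal control marker rather than a target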
Procedure, shortened: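 Reporter transcripts from transfected HepG2 cells are isolated after 24 h of chemical dosing, reverse-transcribed and amplified. Fragments labeled with 6-FAM are cut with HpaI and quantified by capillary electrophoresis; DMSO defines baseline.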

[4] = ATG_DR4_LXR_CIS: Attagene CIS-FACTORIAL HepG2 Assay for human Liver X Receptor (LXR), DR4 submotif (AID 2282929); conditions: HepG2 Attagene DR4 cis-reporter, mRNA transcription; actives raise or lower the signal
Procedure, shortened: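 Transiently transfected HepG2 liver cells; cis-regulated reporters; 24 h dosing. RT-PCR plus CE read-out of reporter mRNA. DMSO baseline, bidirectional curve fitting.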

[5] = molecular target: Aryl hydrocarbon receptor (Homo sapiens) (UniProt P35869); assay: ATG_Ahr_CIS: Attagene CIS-FACTORIAL HepG2 Assay for human Aryl Hydrocarbon Receptor (Ahr) (AID 2282930); conditions: HepG2 AhR cis-factorial reporter transcription; actives raise or lower the signal
Aryl hydrocarbon receptor (Homo sapiens), sequence (P35869 whole entry, looked up): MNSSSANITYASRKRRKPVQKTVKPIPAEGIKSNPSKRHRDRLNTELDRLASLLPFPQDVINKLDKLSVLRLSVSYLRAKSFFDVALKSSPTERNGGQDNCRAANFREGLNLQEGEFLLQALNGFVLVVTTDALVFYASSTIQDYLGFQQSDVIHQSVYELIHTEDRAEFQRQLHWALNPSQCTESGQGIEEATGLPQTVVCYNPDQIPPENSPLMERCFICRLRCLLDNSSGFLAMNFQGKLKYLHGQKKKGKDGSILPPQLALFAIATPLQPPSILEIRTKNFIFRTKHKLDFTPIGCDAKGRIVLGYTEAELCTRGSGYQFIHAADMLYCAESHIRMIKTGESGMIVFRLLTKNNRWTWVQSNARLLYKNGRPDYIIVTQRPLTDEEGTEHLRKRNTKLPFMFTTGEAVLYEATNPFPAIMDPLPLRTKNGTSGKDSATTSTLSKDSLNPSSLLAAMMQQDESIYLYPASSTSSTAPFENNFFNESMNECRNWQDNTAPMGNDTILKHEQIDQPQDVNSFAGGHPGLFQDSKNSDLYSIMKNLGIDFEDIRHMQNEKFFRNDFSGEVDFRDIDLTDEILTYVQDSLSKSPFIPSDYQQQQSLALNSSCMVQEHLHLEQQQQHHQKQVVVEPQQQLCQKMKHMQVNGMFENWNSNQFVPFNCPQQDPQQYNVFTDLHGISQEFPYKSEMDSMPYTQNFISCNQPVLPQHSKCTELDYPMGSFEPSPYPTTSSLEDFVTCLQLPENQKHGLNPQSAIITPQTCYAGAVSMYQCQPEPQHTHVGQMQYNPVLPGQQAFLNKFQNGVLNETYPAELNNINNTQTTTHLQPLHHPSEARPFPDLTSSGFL
Procedure, shortened: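 HepG2 cells transiently transfected with cis-element-driven multiplexed reporter units; endogenous AhR activity read as reporter mRNA 24 h after dosing, via RT-PCR, 6-FAM labelling, HpaI digestion and capillary electrophoresis. Bidirectional fit relative to DMSO.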

[6] = ATG_AP_1_CIS: Attagene CIS-FACTORIAL HepG2 Assay for human Activator Protein 1 (AP-1) (AID 2282931); conditions: HepG2 Attagene cis-factorial AP-1 reporter mRNA; actives raise or lower the signal
Procedure, shortened: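 We transfected HepG2 cells transiently with a set of cis-regulated reporter transcription units, dosed them for 24 h, and quantified reporter mRNA via RT-PCR and capillary electrophoresis, scoring gain or loss of signal relative to DMSO.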

[7] = ATG_AP_2_CIS: Attagene CIS-FACTORIAL HepG2 Assay for human Activator Protein 2 (AP-2) (AID 2282932); conditions: HepG2 AP-2 cis-reporter, Attagene transcription factor profiling; actives raise or lower the signal
Procedure, shortened: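 Liver-derived HepG2 line, cis-reporter system measuring endogenous factors; 24 h dosing; reporter mRNA detected by fluorescent RT-PCR and capillary electrophoresis.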

[8] = ATG_BRE_CIS: Attagene CIS-FACTORIAL HepG2 Assay for human Bone Morphogenetic Protein (BMP) Response Element (BRE) (AID 2282933); conditions: HepG2 BMP response element reporter, Attagene transcription factor profiling; actives raise or lower the signal
Procedure, shortened: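 HepG2 cells transiently transfected with multiplexed cis-element reporter units were dosed with chemical for 24 h. Reporter mRNA was measured by RT-PCR with fluorescent labelling, HpaI digestion and capillary electrophoresis; bidirectional fitting relative to DMSO.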

[9] = molecular target: Retinoic acid receptor alpha (Homo sapiens) (UniProt P10276); assay: ATG_DR5_RAR_CIS: Attagene CIS-FACTORIAL HepG2 Assay for human Retinoic Acid Receptor Alpha (RARE), DR5 submotif (AID 2282934); conditions: HepG2 Attagene cis-factorial RARE DR5 reporter, mRNA; actives raise or lower the signal;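 for AC50: reporter responds to endogenous RAR alpha beta and gamma in HepG2 not RARA alone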
Retinoic acid receptor alpha (Homo sapiens), sequence (P10276 whole entry, looked up): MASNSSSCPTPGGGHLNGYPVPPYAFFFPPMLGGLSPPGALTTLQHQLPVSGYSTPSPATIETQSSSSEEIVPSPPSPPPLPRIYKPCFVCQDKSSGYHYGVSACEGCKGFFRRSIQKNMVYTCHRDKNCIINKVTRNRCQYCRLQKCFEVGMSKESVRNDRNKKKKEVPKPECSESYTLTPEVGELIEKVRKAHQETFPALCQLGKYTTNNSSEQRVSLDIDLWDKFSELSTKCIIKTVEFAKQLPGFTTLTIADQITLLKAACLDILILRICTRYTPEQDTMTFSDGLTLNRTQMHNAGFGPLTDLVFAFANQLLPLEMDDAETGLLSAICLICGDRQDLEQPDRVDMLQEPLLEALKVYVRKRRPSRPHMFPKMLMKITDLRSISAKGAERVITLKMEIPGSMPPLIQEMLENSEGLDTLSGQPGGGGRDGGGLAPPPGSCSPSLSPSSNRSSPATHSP
Procedure, shortened: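 HepG2 cells transiently transfected with multiplexed reporter units; DR5 cis-element drives reporter through endogenous transcription factors. After 24 h dosing, reporter mRNA quantified by RT-PCR, fluorescent labeling, HpaI digestion and capillary electrophoresis; bidirectional fitting versus DMSO.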

[10] = molecular target: Transcription factor E2F1 (Homo sapiens) (UniProt Q01094); assay: ATG_E2F_CIS: Attagene CIS-FACTORIAL HepG2 Assay for human E2F Transcription Factor 1 (AID 2282935); conditions: HepG2 Attagene cis-reporter, E2F reporter RNA transcripts; actives raise or lower the signal
Transcription factor E2F1 (Homo sapiens), sequence (Q01094 whole entry, looked up): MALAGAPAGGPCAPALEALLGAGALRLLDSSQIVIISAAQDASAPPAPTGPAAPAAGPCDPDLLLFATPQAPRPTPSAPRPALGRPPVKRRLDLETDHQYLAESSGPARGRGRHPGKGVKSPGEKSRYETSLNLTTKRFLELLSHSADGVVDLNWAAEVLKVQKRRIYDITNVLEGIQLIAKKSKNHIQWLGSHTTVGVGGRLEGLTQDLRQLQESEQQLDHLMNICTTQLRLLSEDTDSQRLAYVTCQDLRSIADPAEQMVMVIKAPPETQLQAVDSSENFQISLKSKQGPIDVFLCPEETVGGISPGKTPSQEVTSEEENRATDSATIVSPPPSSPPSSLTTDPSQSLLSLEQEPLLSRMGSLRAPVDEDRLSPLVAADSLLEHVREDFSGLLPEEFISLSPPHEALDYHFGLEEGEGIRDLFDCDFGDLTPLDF
Procedure, shortened: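 Liver-derived HepG2 cells expressing transfected promoter-driven reporter units received test chemical for 24 hours. Signal gains or losses were fitted bidirectionally against DMSO.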

[11] = ATG_E_Box_CIS: Attagene CIS-FACTORIAL HepG2 Assay for human Enhancer Box (E-box) (AID 2282936); conditions: HepG2 E-box cis-reporter transcription, actives raise or lower the signal
Procedure, shortened: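 In this cell-based setup, HepG2 cells bearing transfected promoter-driven reporter units were exposed to chemicals for 24 h; reporter transcripts were amplified, 6-FAM-labelled, cut with HpaI and sized by capillary electrophoresis.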

[12] = ATG_M_61_CIS: Attagene CIS-FACTORIAL HepG2 Assay for M61 Transcription Factor (Internal Marker) (AID 2282937); conditions: HepG2 Attagene CIS-FACTORIAL M61 internal marker reporter; actives raise or lower the signal
Procedure, shortened: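 Multiplexed reporter mRNA assay, HepG2 human hepatoma cells, 24 h treatment. Signal: FAM-labelled, HpaI-digested RT-PCR fragments by CE. Fit: bidirectional, baseline DMSO.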

[13] = ATG_EGR_CIS: Attagene CIS-FACTORIAL HepG2 Assay for human Early Growth Response 1 (EGR1) (AID 2282938); conditions: HepG2 Attagene CIS-FACTORIAL EGR reporter mRNA; actives raise or lower the signal
Procedure, shortened: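 Multiplexed cis-reporter system in human hepatoma HepG2 cells, transiently transfected. Cells are dosed for 24 h; reporter transcripts are amplified, fluorescently tagged and sized by capillary electrophoresis, with DMSO as negative control.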

[14] = ATG_M_19_CIS: Attagene CIS-FACTORIAL HepG2 Assay for M19 Transcription Factor (Internal Marker) (AID 2282939); conditions: HepG2 Attagene CIS-FACTORIAL M19 internal marker reporter; actives raise or lower the signal
Procedure, shortened: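 HepG2 cells transiently transfected with cis-regulated multiple reporter transcription units were dosed for 24 h; reporter mRNA was quantified by RT-PCR, 6-FAM primer-extension labelling, HpaI digestion and capillary electrophoresis, with bidirectional fitting against DMSO baseline.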

[15] = ATG_Ets_CIS: Attagene CIS-FACTORIAL HepG2 Assay for human Erythroblast Transformation Specific (ETS) (AID 2282941); conditions: HepG2 ETS cis-reporter transcription, actives raise or lower the signal
Procedure, shortened: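 Bidirectional fit versus DMSO of reporter mRNA signal, detected by RT-PCR and capillary electrophoresis in HepG2 cells transiently transfected with cis-element reporters and dosed 24 h.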

[16] = molecular target: Hepatocyte nuclear factor 3-beta (Homo sapiens) (UniProt Q9Y261); assay: ATG_FoxA2_CIS: Attagene CIS-FACTORIAL HepG2 Assay for human Forkhead box A2 (FOXA2) (AID 2282942); conditions: HepG2 cis-reporter transcription factor activity, 24 h; actives raise or lower the signal
Hepatocyte nuclear factor 3-beta (Homo sapiens), sequence (Q9Y261 whole entry, looked up): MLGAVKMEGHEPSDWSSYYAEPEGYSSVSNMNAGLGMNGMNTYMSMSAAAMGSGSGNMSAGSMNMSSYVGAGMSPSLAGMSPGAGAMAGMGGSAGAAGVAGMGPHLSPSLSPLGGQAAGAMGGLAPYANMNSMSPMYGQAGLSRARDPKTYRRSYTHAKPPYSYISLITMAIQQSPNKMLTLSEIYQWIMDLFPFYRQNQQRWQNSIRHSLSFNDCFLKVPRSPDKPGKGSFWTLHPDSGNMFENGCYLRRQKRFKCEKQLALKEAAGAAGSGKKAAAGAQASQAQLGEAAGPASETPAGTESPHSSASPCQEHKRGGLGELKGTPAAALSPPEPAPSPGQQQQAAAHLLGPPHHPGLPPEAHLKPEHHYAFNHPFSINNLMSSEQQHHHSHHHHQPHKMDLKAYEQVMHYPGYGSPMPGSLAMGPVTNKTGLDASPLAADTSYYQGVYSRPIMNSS
Procedure, shortened: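 Multiplexed cis-element reporter assay in transiently transfected HepG2. Twenty-four hours post-dosing, RNA was reverse-transcribed, amplified, FAM-labelled, HpaI-digested and separated by CE. Activity gain or loss relative to DMSO.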

[17] = ATG_FoxO_CIS: Attagene CIS-FACTORIAL HepG2 Assay for human Forkhead box O (FoxO) (AID 2282943); conditions: HepG2 Attagene cis-reporter, FoxO element, mRNA; actives raise or lower the signal
Procedure, shortened: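 HepG2 cells transiently transfected with cis-element-driven reporter units report endogenous FoxO activity. After 24 h chemical exposure, reporter mRNA quantified by RT-PCR, fluorescent labeling, HpaI digestion and capillary electrophoresis; bidirectional fit versus DMSO.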

[18] = ATG_GATA_CIS: Attagene CIS-FACTORIAL HepG2 Assay for human GATA Binding Protein (AID 2282944); conditions: HepG2 GATA cis-element reporter, Attagene multiplex mRNA; actives raise or lower the signal
Procedure, shortened: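 HepG2 cells transiently transfected with multiplexed cis-element reporter units reflecting endogenous transcription factor activity; reporter mRNA measured after 24 h dosing by RT-PCR, 6-FAM labeling, HpaI digestion and capillary electrophoresis. Bidirectional fitting versus DMSO baseline.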

[19] = ATG_GLI_CIS: Attagene CIS-FACTORIAL HepG2 Assay for human Zinc Finger Protein GLI1 (AID 2282945); conditions: HepG2, Attagene cis-factorial reporter mRNA, GLI element; actives raise or lower the signal
Procedure, shortened: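 Transiently transfected HepG2 cells report endogenous transcription factor activity via cis-element-driven reporter units. After 24 h compound exposure, reporter mRNA was measured by RT-PCR with capillary electrophoresis; bidirectional fitting against DMSO baseline.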

[20] = ATG_ERE_CIS: Attagene CIS-FACTORIAL HepG2 Assay for Estrogen Response Element (ERE) (AID 2282940); conditions: HepG2 ERE cis-reporter, Attagene RNA transcript; actives raise or lower the signal
Procedure, shortened: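 HepG2 cells transiently transfected with cis-promoter-driven multiplexed reporter transcription units report endogenous TF activity. After 24 h compound exposure, reporter mRNA is quantified by RT-PCR with capillary electrophoresis fluorescence; bidirectional fitting versus DMSO baseline.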

## CC1=NN(c2ccc(S(=O)(=O)O)cc2)C(=O)C1
[1]
  outcome: inactive
[2]
  outcome: inactive
[3]
  outcome: inactive
[4]
  outcome: inactive
[5]
  outcome: inactive
[6]
  outcome: inactive
[7]
  outcome: inactive
[8]
  outcome: inactive
[9]
  outcome: inactive
[10]
  outcome: inactive
[11]
  outcome: inactive
[12]
  outcome: inactive
[13]
  outcome: inactive
[14]
  outcome: inactive
[15]
  outcome: inactive
[16]
  outcome: inactive
[17]
  outcome: inactive
[18]
  outcome: inactive
[19]
  outcome: inactive

## CCCCCCCCCCCC(=O)OCC(O)CO (centres undefined)
[1]
  AC50: 48.2 µM (active)
[2]
  outcome: inactive
[3]
  outcome: inactive
[4]
  outcome: inactive
[5]
  AC50: 21.3 µM (active)
[6]
  AC50: 158 µM (active)
[7]
  outcome: inactive
[8]
  outcome: inactive
[9]
  AC50: 100 µM (active)
[10]
  outcome: inactive
[11]
  outcome: inactive
[12]
  outcome: inactive
[13]
  outcome: inactive
[14]
  outcome: inactive
[20]
  outcome: inactive
[15]
  outcome: inactive
[16]
  outcome: inactive
[17]
  outcome: inactive
[18]
  outcome: inactive
[19]
  outcome: inactive

## CC(C)Nc1nc(N)nc(Cl)n1
[1]
  outcome: inactive
[2]
  outcome: inactive
[3]
  outcome: inactive
[4]
  outcome: inactive
[5]
  outcome: inactive
[6]
  outcome: inactive
[7]
  outcome: inactive
[8]
  outcome: inactive
[9]
  outcome: inactive
[10]
  outcome: inactive
[11]
  outcome: inactive
[12]
  outcome: inactive
[13]
  outcome: inactive
[14]
  outcome: inactive
[15]
  outcome: inactive
[16]
  outcome: inactive
[17]
  outcome: inactive
[18]
  outcome: inactive
[19]
  outcome: inactive

## C=C[Si]1(C)O[Si](C)(C=C)O[Si](C)(C=C)O[Si](C)(C=C)O1 (centres undefined)
[1]
  outcome: inactive
[2]
  outcome: inactive
[3]
  AC50: 51.7 µM (active)
[4]
  AC50: 4.46 µM (active)
[5]
  outcome: inactive
[6]
  AC50: 36.1 µM (active)
[7]
  outcome: inactive
[8]
  outcome: inactive
[9]
  outcome: inactive
[10]
  outcome: inactive
[11]
  outcome: inactive
[12]
  outcome: inactive
[13]
  outcome: inactive
[14]
  outcome: inactive
[15]
  outcome: inactive
[16]
  outcome: inactive
[17]
  outcome: inactive
[18]
  outcome: inactive
[19]
  outcome: inactive

## CCCCCCC(CO)CCCC (centres undefined)
[1]
  outcome: inactive
[2]
  outcome: inactive
[3]
  outcome: inactive
[4]
  outcome: inactive
[5]
  AC50: 25.6 µM (active)
[6]
  outcome: inactive
[7]
  outcome: inactive
[8]
  outcome: inactive
[9]
  outcome: inactive
[10]
  outcome: inactive
[11]
  outcome: inactive
[12]
  outcome: inactive
[13]
  outcome: inactive
[14]
  outcome: inactive
[15]
  outcome: inactive
[16]
  outcome: inactive
[17]
  outcome: inactive
[18]
  outcome: inactive
[19]
  outcome: inactive

## C=C1CC[C@H](O)C/C1=C/C=C1\CCC[C@]2(C)[C@@H]([C@H](C)/C=C/[C@H](C)C(C)C)CC[C@@H]12
[1]
  outcome: inactive
[2]
  outcome: inactive
[3]
  outcome: inactive
[4]
  outcome: inactive
[5]
  outcome: inactive
[6]
  AC50: 30.3 µM (active)
[7]
  outcome: inactive
[8]
  outcome: inactive
[9]
  AC50: 39.8 µM (active)
[10]
  outcome: inactive
[11]
  outcome: inactive
[12]
  outcome: inactive
[13]
  outcome: inactive
[14]
  outcome: inactive
[15]
  outcome: inactive
[16]
  outcome: inactive
[17]
  outcome: inactive
[18]
  outcome: inactive
[19]
  outcome: inactive

## CCCCCC(C)=O
[1]
  outcome: inactive
[2]
  outcome: inactive
[3]
  outcome: inactive
[4]
  outcome: inactive
[5]
  outcome: inactive
[6]
  outcome: inactive
[7]
  outcome: inactive
[8]
  outcome: inactive
[9]
  outcome: inactive
[10]
  outcome: inactive
[11]
  outcome: inactive
[12]
  outcome: inactive
[13]
  outcome: inactive
[14]
  outcome: inactive
[15]
  outcome: inactive
[16]
  outcome: inactive
[17]
  outcome: inactive
[18]
  outcome: inactive
[19]
  outcome: inactive
